Data: PubChem BioAssay
Potency and affinity values are given separately. Active and inactive are the calls of the source. A call without a number means that no potency is given here. The rule behind the calls is not given here.

Target: Plasmodium falciparum protein kinase 6 (PK6, PF3D7_1337100) (UniProt Q8IDW1)
Assay: PfPK6 kinase inhibitors, biochemical, TCAMS library (AID 1159586)
Conditions: recombinant PfPK6, Kinase-Glo ATP depletion luminescence

Plasmodium falciparum protein kinase 6 (PK6, PF3D7_1337100), sequence (Q8IDW1 1-305): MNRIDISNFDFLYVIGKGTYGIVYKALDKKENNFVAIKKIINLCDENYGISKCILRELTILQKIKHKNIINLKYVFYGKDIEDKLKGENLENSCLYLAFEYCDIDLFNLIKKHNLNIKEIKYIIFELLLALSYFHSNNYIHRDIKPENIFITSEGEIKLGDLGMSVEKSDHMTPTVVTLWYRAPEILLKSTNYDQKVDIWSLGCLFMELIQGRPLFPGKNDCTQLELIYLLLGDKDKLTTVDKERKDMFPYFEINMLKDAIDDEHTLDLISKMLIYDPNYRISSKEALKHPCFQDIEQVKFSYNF

| SMILES | outcome |
| --- | --- |
| Cc1cc(NCCCCCCCCNc2cc(C)nc3ccccc23)c2ccccc2n1 | inactive |
| CC(C)n1ncc2c(C(=O)N3CCCC4CCCCC43)cc(C3CC3)nc21 (stereo unspecified) | inactive |
| CCCC1CCNC(C(O)c2ccnc3ccc(OC)cc23)C1 (stereo unspecified) | inactive |
| CC(C)C(=O)n1ncc2c3c(N)nc(N)nc3ccc21 | inactive |
| Oc1ccc(CCCNc2nc(NCc3cccc4ccccc34)nc(N3CCNCC3)n2)cc1 | inactive |
| CC1N=C(N)N=C(N)N1OCc1ccccc1 (stereo unspecified) | inactive |
| CC(C)c1cc(N)c2cc(NC(=O)COCC(=O)Nc3ccc4nc(C(C)C)cc(N)c4c3)ccc2n1 | inactive |
| Cc1ccnc(Nc2nc(-c3ccccn3)cs2)c1 | inactive |
| NC(=O)c1cccc(C(=O)Nc2ccc(-c3cccc(-c4nc5ccc(C(F)(F)F)cc5[nH]4)c3)cc2)c1 | inactive |
| COc1ccc(CC(=O)Nc2ccc(Nc3nc(C)cc(N(C)C)n3)cc2)cc1 | inactive |
| CC1(C)N=C(NC(=O)c2ccc([N+](=O)[O-])cc2)N=C(N)N1OCc1ccc2ccccc2c1 | inactive |
| Cc1ccc(C)c(C2CCN(CCCCNC(=O)c3ccc(NC(=O)c4ccc(Cl)cc4)cc3)CC2)c1 | inactive |
| CCCc1ccc(NC(=O)c2ccc(CN3CCCN(Cc4cccc(O)c4)CC3)cc2)cc1 | inactive |
| Cc1[nH]c(C)c(-c2ccc(OCc3cccc(C(F)(F)F)c3)nc2)c(=O)c1Br | inactive |
| COc1ccccc1NC(=O)Nc1cccc(-c2cccc(-c3nc4ccc(C(F)(F)F)cc4[nH]3)c2)c1 | inactive |
| Cc1cc(NN=Cc2cccc(F)c2)c2ccc(F)cc2n1 | inactive |
